According to PubChem BioAssay AID652172 (National Center for Advancing Translational Sciences (NCATS), 2013):
Some of the results follow. Results filed as inconclusive are left out. Calls of active or inactive are those of the source. Calls come from the whole dose curve; as a rule, active = well fitted inhibition curve with a large enough effect; inconclusive = small, poorly fitted or top-dose-only effect; inactive = flat fitted curve, though single readings scatter.

What follows are molecules tested against Ubiquitin carboxyl-terminal hydrolase 2 (Homo sapiens) (UniProt O75604) (assay: Confirmation Assay for Inhibitors of Ubiquitin-specific Protease USP2a Using CHOP2 as the Reporter: K633). Conditions: USP2 cleavage of DiUb K63-3IQF, fluorescence kinetic.
Description: Homeostasis of cellular proteins is maintained through a combination of synthesis and degradation. The pathway that accounts for the majority of protein degradation is the ubiquitin-proteasomal pathway. Ubiquitin (Ub) is highly conserved in all cells and the generation of a multi-Ub chain typically targets proteins for degradation by the proteasome. However, ubiquitination is highly reversible and dynamic. Deubiquitination, the reverse process, is catalyzed through the action of enzymes referred to as isopeptidases or deubiquitinating enzymes (DUBs). This group of enzymes is collectively responsible for maintaining adequate pools of free ubiquitin and regulating the ubiquitination status of cellular proteins. The class of DUBs referred to as the ubiquitin-specific proteases (USP) family functions endoproteolytically to cleave Ub chains from a wide range of protein substrates. […] Confirmed qHTS active compounds were tested in an orthogonal USP2 assays utilizing a di-ubiquitin substrate labeled with a quencher on one ubiquitin and a fluorescent compound on the other, i.e. the substrate has internally quenched fluorescence or IQF (Lifesensors). In the presence of active USP2, the diubiquitin (DiUb) is cleaved and the fluorescence at 598 nm increases. […] Upon inhibition of USP2, the fluorescence signal from cleaved substrate increases less over time than in the absence of an inhibitor. […]

Sequence of Ubiquitin carboxyl-terminal hydrolase 2 (Homo sapiens) (O75604 whole entry, looked up): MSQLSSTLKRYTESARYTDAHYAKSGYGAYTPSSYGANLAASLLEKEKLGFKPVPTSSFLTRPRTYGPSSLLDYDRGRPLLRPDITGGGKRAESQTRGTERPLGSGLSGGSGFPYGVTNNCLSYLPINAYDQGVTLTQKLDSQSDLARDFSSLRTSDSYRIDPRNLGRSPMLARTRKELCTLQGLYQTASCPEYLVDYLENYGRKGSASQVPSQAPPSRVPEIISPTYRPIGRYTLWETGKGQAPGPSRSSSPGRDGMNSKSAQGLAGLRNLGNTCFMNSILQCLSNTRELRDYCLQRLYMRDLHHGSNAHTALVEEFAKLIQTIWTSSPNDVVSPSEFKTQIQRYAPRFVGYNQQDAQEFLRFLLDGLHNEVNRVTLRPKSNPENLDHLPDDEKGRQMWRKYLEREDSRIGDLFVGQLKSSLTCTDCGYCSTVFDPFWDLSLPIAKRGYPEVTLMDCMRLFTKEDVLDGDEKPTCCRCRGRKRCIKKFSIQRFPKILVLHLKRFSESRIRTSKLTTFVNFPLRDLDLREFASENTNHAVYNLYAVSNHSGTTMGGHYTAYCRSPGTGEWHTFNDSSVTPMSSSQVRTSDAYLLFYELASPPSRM

Compound | Potency
Cc1ccc(-c2cc(C(=O)Nc3ncco3)c3ccccc3n2)cc1C | 3.43 µM (active)
